Among all 16,000 compounds or so, about 5,800 (36%) were called active. About 23% were inconclusive and are not listed. Calls follow the shape of the dose curve; as a rule, active = well fitted curve in the direction sought with a large enough effect; inconclusive = small, poorly fitted or top-dose-only effect, or effect the other way; inactive = no such curve, though single readings can be large or run the other way. The list shows a part of the results.
Each compound was assayed against Cytochrome P450 2C19 (Homo sapiens) (UniProt P33261) (assay: Cytochrome panel assay with activity outcomes). Settings: recombinant CYP, pro-luciferin dealkylation, luminescence, p450-cyp2c19; series mostly up to 57.1 µM.
Sequence of Cytochrome P450 2C19 (Homo sapiens) (P33261 whole entry, looked up): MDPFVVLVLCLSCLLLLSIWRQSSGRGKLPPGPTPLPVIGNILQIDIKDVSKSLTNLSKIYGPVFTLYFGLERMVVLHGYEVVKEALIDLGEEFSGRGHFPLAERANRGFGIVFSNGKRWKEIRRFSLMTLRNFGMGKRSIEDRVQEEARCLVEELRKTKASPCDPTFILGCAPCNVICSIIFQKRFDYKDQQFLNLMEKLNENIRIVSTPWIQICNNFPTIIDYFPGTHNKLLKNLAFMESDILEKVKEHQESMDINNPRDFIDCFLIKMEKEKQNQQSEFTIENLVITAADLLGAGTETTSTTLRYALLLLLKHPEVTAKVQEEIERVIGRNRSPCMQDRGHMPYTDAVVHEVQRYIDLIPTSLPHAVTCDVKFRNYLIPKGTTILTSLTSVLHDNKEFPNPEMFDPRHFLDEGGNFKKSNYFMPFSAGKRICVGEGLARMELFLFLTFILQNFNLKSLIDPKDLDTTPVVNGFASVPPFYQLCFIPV
% is scaled to controls: 0 for no effect and ±100 for the full control effect.

AC50, inactive:
O=C1Nc2ccccc2C(O)(C(=O)NCc2ccc3c(c2)OCO3)N1c1ccc(Cl)c(Cl)c1 (stereo not given), COc1ccc(-c2nc3cnc(OC)nc3n(-c3ccc(OC)cc3)c2=O)cc1, C1CCC(C(C[C@@H]2CCCCN2)C2CCCCC2)CC1, CCn1nc(C(=O)Nc2ccccc2C)c(Cl)c1Cl, CN(C)c1ncc2nc(-c3cc(F)cc(F)c3)c(=O)n(CCc3ccccc3)c2n1, CN1CCN(c2cc(-c3ccc(N(C)C)cc3)ncn2)CC1, NC(=S)c1ccc[n+]([C@@H]2O[C@@H](COP(=O)([O-])OP(=O)(O)OC[C@@H]3O[C@@H](n4cnc5c(N)ncnc54)[C@@H](OP(=O)(O)O)[C@H]3O)[C@@H](O)[C@H]2O)c1, CN(C)Cc1ccccc1-c1ccc2ncnc(N(C)C)c2c1, C=CCNC(=O)c1cccn1-c1ccsc1C(=O)OC, CN(CCO)c1nc(N)c2c(N)nc3c(c2c1C#N)CC(=O)N3C1CCCC1, COc1ccc(C2=NOC(C(=O)NCCN3CCOCC3)C2)cc1 (stereo not given), O=C(Nc1cccc(Br)c1)/C(=C\c1cccnc1)NC(=O)c1ccco1, COc1cc(C(=O)OCC(=O)Nc2cc(C)on2)cc(OC)c1OC, O=S1(=O)C=C(N2CCOCC2)c2ccccc21, CC(=O)N(O)CCCCCNC(=O)CCC(=O)N(O)CCCCCNC(=O)CCC(=O)N(O)CCCCCN, COc1ccc(OC)c(NC(=O)C(CC(=O)O)NCc2ccco2)c1 (stereo not given), CC1CCN(CC[C@H]2CCCN2S(=O)(=O)c2cccc(O)c2)CC1, O=c1cc(-c2ccccc2)oc2cc(O)c(O)c(O)c12, O=C(NCCN1CCCCC1)c1ccc(I)cc1, COc1cccc2c1C(=O)c1c(O)c3c(c(O)c1C2=O)C[C@](O)(C(=O)CO)C[C@H]3O[C@@H]1C[C@H](N)[C@H](O)[C@H](C)O1, C/C(=N\N=C1\NC(=O)CC(C(=O)O)S1)c1cccs1 (stereo not given), Cc1c(OC(=O)c2ccc([N+](=O)[O-])cc2)c2c(c[n+]1C)COC(C)(C)OC2, Cc1sc2nc(SCc3nc(-c4cccs4)no3)n(-c3ccccc3)c(=O)c2c1C

AC50, active:
O=C1OCCC1Sc1nnnn1-c1ccccc1 (stereo not given) 22.4 µM, COc1ccc(/C=N/NC(=O)c2ccccc2)cc1CN1CCN(c2ccc(F)cc2)CC1 17.8 µM, COc1cc2c(cc1OC)CN(C(=S)Nc1ccccc1)CC2 2.51 µM, COC(=O)c1ccc(-n2cncn2)c(F)c1 7.08 µM, O=C(Nc1cccnc1)C1COc2ccccc2O1 (stereo not given) 11.2 µM, COC(=O)CSc1nnc(CNc2ccc(Cl)cc2)n1-c1ccccc1 5.01 µM, CN(Cc1ccco1)c1ncncc1-c1cccnc1 10 µM, CCCC[C@@H]1C[C@H]1C(NC(=O)c1cccnc1)c1ccc(Cl)cc1 (stereo not given in full) 2 µM, O/N=C/c1cc(Cl)ccc1OCc1cccc2ccccc12 1.58 µM, c1cc(CSSCc2ccncc2)ccn1 1.26 µM, Cc1ccc(S(=O)(=O)Nc2ccccc2C=O)cc1 5.01 µM, COc1ccc(CNC(=O)c2csc(Cc3ccc(OC)cc3)n2)cc1 8.91 µM, Clc1ccc(CO[C@@H](Cn2ccnc2)c2ccc(Cl)cc2Cl)cc1 0.0631 µM, O=C(c1cc2sccc2n1Cc1ccccc1)N1CCN(c2nc3ccccc3s2)CC1 2.24 µM, O=C(Cc1cccc2ccccc12)N/N=C/c1ccc(Sc2nc3ccccc3s2)o1 0.891 µM, Cn1ncc2c(NCCc3ccccc3)nc(Cl)nc21 0.126 µM, C[C@@H](/C=C\c1cccc(Oc2ccc(F)cc2)c1)N(O)C(N)=O 3.98 µM, C[C@@H](C(=O)NCCc1c[nH]c2ccccc12)[C@H]1C[C@]1(C)[C@H](NC(=O)OCc1ccccc1)c1ccccc1 2.51 µM, CS(=O)(=O)N(Cc1cc2ccccc2[nH]c1=O)C1CCCCC1 15.8 µM, CCC(=O)NC(Nc1sc2c(c1C(=O)OC)CCCC2)(C(F)(F)F)C(F)(F)F 3.98 µM, CC1(C)Oc2ccc(NC(=O)c3ccco3)cc2O1 14.1 µM, Cc1ccc(Sc2c([N+](=O)[O-])ncn2C)cc1 25.1 µM, COc1cc(C(=O)OC(C)C(=O)Nc2ccc3c(c2)OCO3)ccc1OCc1c(C)noc1C (stereo not given) 14.1 µM, Cc1cccc(NC(=O)C2CCN(S(=O)(=O)c3cccc4nsnc34)CC2)n1 10 µM, Cc1nn(CC(O)COc2ccc3c(c2)CCC3)c(C)c1Br (stereo not given) 2 µM, COc1cccc(Nc2nc(-c3ccc(O)cc3)cs2)c1 2.51 µM, CCOC(=O)C1=C(C)NC(C)=C(C(=O)OCC)C1c1sccc1C 1.78 µM, O=C(Nc1cccc(C(F)(F)F)c1)c1ccc(Cn2cc(Br)cn2)o1 2.24 µM, O=c1onc(-c2cccs2)n1Cc1ccccc1 1 µM

activity, negative = inhibition, inactive:
CC[N+](CC)(CC)CC[C@](O)(c1ccccc1)C1CCCCC1 -27.2% [at 25.6 µM], Nc1nc(N)[n+]([O-])c(N)c1NCO 33.1% [at 11.4 µM], COc1ccc2c3c(ccc2c1)N[C@H](C(=O)O)CC3 3.64% [at 11.4 µM], Cc1cn([C@H]2C[C@H](O)[C@@H](COC(N)=O)O2)c(=O)[nH]c1=O 35.3% [at 11.4 µM], Cn1c(=O)n2n(c1=O)[C@H]1[C@H](O)[C@H]3O[C@@H]3/C(=N/OC[C@@H](O)COCc3ccco3)[C@@H]1CC2 -21.1% [at 11.4 µM], CO[C@@H]1COC(=O)CCC[C@@H](C)[C@H](OC)COC(=O)CCC[C@H]1C 5.51% [at 11.4 µM], O=C(O)/C=C\C=C/c1ccc2c(c1)OCO2 23.6% [at 11.4 µM], O=C1c2ccccc2C(=O)C1c1ccccc1 -10.9% [at 25.6 µM]

Reference: PubChem BioAssay AID1851 (National Center for Advancing Translational Sciences (NCATS), 2009)
